# Laboratory results reported in PubChem BioAssay (NCI).
# The panel holds about 83,000 compounds, 20% with a hit somewhere; the sample as a whole holds those more often.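 Method: cells in 96-well plates; compound added at one concentration; 48 h incubation; percent growth measured; values under 10 scored active.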 Values without a mark were called inactive. The source made the active and inactive calls.
# Test system: UACC-62 melanoma
# Experiment: NCI-60 one-dose screen, 48 h (100 = growth as untreated, 0 = no growth, -100 = all killed)
# Details: 10 µM unless noted
row,SMILES,growth
1,CNCc1cccc2c1OCCOCCOCCN(CCN1CCOCC1)S(=O)(=O)c1ccc(cc1)-c1cnc(N)c(n1)C(=O)N2,73%
2,Cc1cnc(-c2ccc(-c3ccc(NC(=O)Nc4c(F)cc(F)cc4F)cc3F)c3c2C(=O)NC3)[nH]1,0.806% (active)
3,Cc1cc(C)c(NC(=O)c2sc3nc4c(cc3c2N)CCCCCC4)c(C)c1,34.5%
4,O=C1NN(c2ccccc2)C(c2ccc3c(c2)OCO3)N2CCC[C@@H]12 (some centres not stated),92%
5,C=C1C(=O)O[C@H]2[C@H]1CC/C(COC(=O)CCCCCCCCC(=O)OC/C1=C/CC[C@@]3(C)O[C@H]3[C@H]3OC(=O)C(=C)[C@@H]3CC1)=C\CC[C@@]1(C)O[C@@H]21,-18.8% (active)
6,COc1ccc(C2N(c3cc(OC)c(OC)c(OC)c3)C(=O)C2(F)F)cc1F (configuration not stated),55.5%
7,C=C1C(=O)O[C@H]2[C@H]1CC/C(COC(=O)CCCCCCC(=O)OC/C1=C/CC[C@@]3(C)O[C@H]3[C@H]3OC(=O)C(=C)[C@@H]3CC1)=C\CC[C@@]1(C)O[C@@H]21,42.3%
8,O=c1nc(-c2ccccc2)c2cc(-c3ccc(N4CCCC4)nc3)ccc2[nH]1,57.2%
9,O=C(Nc1nc(-c2ccccc2)cs1)c1cc(-c2ccc(Br)cc2)nc2ccccc12,50.5%
10,COc1ccc2nc3c(n2c1)C(=O)C(=O)c1ccccc1-3,-91.1% (active)
11,C=C1C(=O)O[C@H]2[C@H]1CCC(/C=N/c1ncc(Br)cc1N)=C\CC[C@@]1(C)O[C@@H]21,22.5%
12,COC(=O)c1ccc(NC(=O)CSc2nc(-c3ccc(F)cc3)nc3ccccc23)cc1,93.4%
13,COc1ccc(C2C(c3ccccc3)C(=O)N2c2cc(OC)c(OC)c(OC)c2)cc1I (configuration not stated),28.1%
14,O=[N+]([O-])c1cccc(CN(Cc2cccc([N+](=O)[O-])c2O)c2ccccc2)c1O,69.6%
15,Nc1c(C(=O)Nc2ccccn2)sc2nc3c(cc12)CCCCCC3,24.8%
16,C[C@]12CC[C@@H]3c4ccc(O)cc4CC[C@H]3[C@@H]1C[C@H](O)C2,43.6%
17,COCCOCCOCc1n(Cc2ccc3ccccc3c2)c2ccccc2[n+]1Cc1ccc2ccccc2c1,-29.6% (active)
18,COc1ccc(C(=O)c2cc(F)c(F)c(OC)c2F)cc1OC(=O)CCl,31.7%
19,Nc1cccc(C(=O)Nc2ccc3c(O)c(N=Nc4ccc(N=Nc5ccc(S(=O)(=O)O)cc5)cc4)c(S(=O)(=O)O)cc3c2)c1,97.4%

row,SMILES,growth
1,O=C(Nc1ccccc1)NS(=O)(=O)c1c[nH]c(=S)[nH]c1=O,99.5%
2,CC(C)CSc1nc(Nc2ccccc2)c(C#N)c(-c2ccc(F)cc2)n1,70.9%
3,CC(C)(C#N)c1cc(F)cc(C(=O)Nc2cc(Nc3ncccc3-c3ncnc4nc[nH]c34)ccc2F)c1,9.35% (active)
4,COc1c(O)cc2oc3cc(O[C@@H]4OC(C)[C@@H](O)[C@H](O)C4O)c(CC=C(C)C)c(O)c3c(=O)c2c1CC=C(C)C (some centres not stated),96.9%
5,O=C(CCCC(=O)Nc1ccc(-n2nnc3cc(Cl)c(Cl)cc32)cc1)Nc1ccc(-n2nnc3cc(Cl)c(Cl)cc32)cc1,30.8%
6,Cn1cc(-c2ccc3c(c2)ncn3-c2ccc(CC(=O)Nc3cc(C(C)(C)C)on3)cc2)cn1,35.4%
7,CCC1S/C(=N\N=C(/C)c2ccc[nH]2)N(c2ccccc2)C1=O (configuration not stated),101%
8,CC(=O)ON1CCCC(P(=O)(OCOC(=O)C(C)(C)C)OCOC(=O)C(C)(C)C)C1=O (configuration not stated),-64.7% (active)
9,Cc1cccc(C)c1Nc1nnc(-c2ccc(F)cc2)o1,103%
10,COc1ccc(C2=NN(c3ccc(S(N)(=O)=O)cc3)C(c3ccc(Cl)cc3)C2)c(O)c1 (configuration not stated),52.9%
11,CC(=O)Nc1nc2c(c(N)c1C#N)C(c1cccc(Cl)c1)C1=C(CCCC1=O)N2c1sc2c(c1C#N)CCCC2 (configuration not stated),59.8%
12,C#Cc1ccccc1NC(=O)c1sc2nc3c(cc2c1N)CCCCCC3,91.8%
13,C=C(C)[C@@H]1CC[C@]2(C(=O)N3CCN(C)CC3)CC[C@]3(C)[C@H](CC[C@@H]4[C@@]5(C)C/C(=C/c6ccco6)C(=O)C(C)(C)[C@@H]5CC[C@]43C)[C@@H]12,76.1%
14,CCCCC(=O)Nc1c(C(=O)Nc2ccccc2)sc2nc3c(cc12)C(OC(=O)CCCC)CCC3 (configuration not stated),87.6%
15,C#CC[C@@H]1C[C@]2(C)[C@H]3CC[C@@H]4[C@H]5[C@H](C(=C)C)CC[C@]5(C(=O)O)CC[C@@]4(C)[C@]3(C)CC[C@H]2C(C)(C)[C@H]1O,72.2%
16,Cc1ccc(-c2nc(C#N)c(S(=O)(=O)N(C)CCO)o2)cc1,62.4%
17,FC(F)(F)c1ccc2c(Nc3cccc(C4CC(c5ccccc5)=NN4c4ccc(Cl)cc4)c3)ccnc2c1 (configuration not stated),49.4%
18,COc1ccc2nc(-c3ccc(OC)c(OC)c3)cc(-c3nnc(SCC(=O)Nc4ccc(/C(C)=N\O)cc4)n3-c3ccccc3)c2c1,71.1%
